PubChem BioAssay (NCATS)
Records with an inconclusive call do not appear. Where a call stands in place of a potency, no number is given. Active and inactive are the calls of the source. Calls follow the shape of the dose curve; as a rule, active = well fitted inhibition curve with a large enough effect; inconclusive = small, poorly fitted or top-dose-only effect; inactive = flat fitted curve, though single readings scatter. Residues, ends and D or L forms follow the SMILES beside them. *: point of attachment. Cbz = O=C(OCc1ccccc1)*

Tested on: Zika virus NS2B-NS3 protease
Test: Primary screen GU AMC qHTS for Zika virus inhibitors (AID 1347154); also: nearly all actives have a fitted effect of over 70% in size
Conditions: Zika NS2B-NS3 unlinked protease, AMC fluorogenic substrate; series mostly up to 54.1 µM
In short: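 Unlinked Zika NS2B hydrophilic domain–NS3 protease complex at 25 nM in 10 mM Tris-HCl pH 8.0, 0.01% Tween 20, with an AMC peptide substrate. Fluorescence change (340/450 nm) over 15 min at room temperature, normalized to controls, fitted to 4-parameter Hill.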

SMILES | Potency
C=CC(=O)Nc1cc(NC(=O)c2ccc(C)c(NC(=O)c3ccno3)c2)cc(C(F)(F)F)c1 | inactive
CC[C@H](CC[C@@H](C)[C@H]1CC[C@H]2[C@@H]3CC=C4C[C@@H](O)CC[C@]4(C)[C@@H]3CC[C@]12C)C(C)C | inactive
OCCN1C[C@H](O)[C@@H](O)[C@H](O)[C@@H]1CO | inactive
C[C@@H]1[C@H](C)CC[C@]2(C(=O)O)CC[C@]3(C)C(=CC[C@@H]4[C@@]5(C)C[C@@H](O)[C@H](O)[C@@](C)(CO)[C@H]5CC[C@]43C)[C@@H]12 | inactive
CCc1c(O)cc(O)c(C(=O)c2ccc(OCCN3CCOCC3)c(OC)c2)c1CC(=O)N(CCOC)CCOC | inactive
COc1ccc(C(C)=O)c(O)c1 | inactive
N=c1ccn2c(n1)O[C@H]1[C@@H](O)[C@@H](CO)O[C@H]12 | inactive
CC(C)C[C@@H](C=O)NC(=O)[C@H](CC(C)C)NC(=O)[C@H](CC(C)C)NC(=O)OCc1ccccc1 (Cbz-Leu-Leu-Leu-aldehyde) | inactive
C[C@@H]1CC[C@@]2(OC1)OC1CC3C4CC=C5CC(O)CCC5(C)C4CCC3(C)C1[C@@H]2C (some centres undefined) | inactive
Cc1ccc(O)c(C(CCN(C(C)C)C(C)C)c2ccccc2)c1 (centres undefined) | inactive
CC(C)[C@H](CO)Nc1nc(Nc2cccc(Cl)c2)c2ncn(C(C)C)c2n1 | inactive
COc1cc2ncnc(Nc3cccc(Br)c3)c2cc1OC | inactive
CC(C)N1[N]C(=C2C=c3cc(O)ccc3=N2)c2c(N)ncnc21 | inactive
CCCCC(=O)O[C@]1(C(=O)CO)[C@@H](C)C[C@H]2[C@@H]3CCC4=CC(=O)C=C[C@]4(C)[C@@]3(F)[C@@H](O)C[C@@]21C | inactive
